# Only some compounds are listed: those with a hit (about 11% of all), similar ones and a draw of the others.
# Sfp inh: inhibitors of Bacillus subtilis Sfp phosphopantetheinyl transferase | Q9F4F7 | Biochemical Sfp PPTase activity, qHTS | Potency, µM, without a hit: largest response in the series, negative = inhibition, most hits filed as inhibitors | actives 3.5% (n = 310,000) | AID 1490;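 further: the enzyme is Sfp with the accession as filed and its product quenches rhodamine fluorescence; potency means the concentration at half of the fitted maximal effect; 0% = enzyme reaction without inhibitor and -100% = no enzyme wells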
#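 Reaction rates are the 30-min fluorescence difference (ex 525, em 598 nm) in wells containing 15 nM Sfp, 5 uM rhodamine-CoA and 12.5 uM BHQ-2-YbbR at pH 7.6 with 10 mM MgCl2.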
# Tau fluor counter: counter-screen for tau fibril formation inhibitors; tau K18 P301L Alexa594 fluorescence, heparin fibrillization; Potency, µM (series often up to 57.7 µM), for inactives: at the highest dose activity change, negative = decrease; actives 0.93% (n = 280,000); AID 1463; further: potency means the concentration at half of the fitted maximal effect; nearly all actives have a fitted effect of over 55% in size
#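 Human K18 P301L tau (15 uM unlabeled plus 0.24 uM Alexa 594-labeled, final) in 100 mM sodium acetate pH 7 was mixed with compound and 20 uM heparin and incubated 6 hr at 37 C.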
# FBPA coupling cs: coupling enzyme interference in Giardia aldolase counter-screen; activity change, negative = inhibition, % at 58.2 µM, hits read low; coupling enzyme system counterscreen, AmpLite Red fluorescence; actives 0.67% (n = 290,000); in the data active means activity change below about -30%
#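 Activity here indicates interference with the coupling reaction, not aldolase inhibition. Compounds at 57.5 uM final met coupling enzymes for 10 min at RT; substrate and AmpLite Red detection followed, with a 525/598 nm fluorescence read after 20 min.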
# G9a block: G9a (human) methyltransferase inhibition; G9a H3K9 monomethylation, AlphaScreen, 2 h; AID 504332; Potency, µM (doses to about 102 µM), for the others: top-dose activity, negative = inhibition, usual class: inhibitors; actives 8.8% (n = 350,000); Q96KQ7; further: potency means the concentration at half of the fitted maximal effect; nearly all actives have a fitted effect of over 75% in size
# Target sequence (Q96KQ7 913-1193 limits assumed): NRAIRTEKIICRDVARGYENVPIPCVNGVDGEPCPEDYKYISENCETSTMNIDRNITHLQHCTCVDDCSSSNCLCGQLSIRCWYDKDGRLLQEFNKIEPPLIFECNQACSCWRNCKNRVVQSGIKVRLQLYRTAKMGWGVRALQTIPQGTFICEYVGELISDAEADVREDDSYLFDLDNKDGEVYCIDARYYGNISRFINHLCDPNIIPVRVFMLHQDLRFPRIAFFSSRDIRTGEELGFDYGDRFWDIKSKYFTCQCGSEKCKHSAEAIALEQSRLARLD
#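 Signal arises when biotinylated H3K9 peptide, once monomethylated, bridges streptavidin donor and antibody-captured acceptor beads. Enzyme at 20 nM was preincubated 15 min with test compounds; peptide 500 nM and SAM 20 uM then reacted for 2 h.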
# Tau ThT inhib: tau fibrillization inhibition (ThT binding); P10636; recombinant tau K18 P301L, heparin-induced fibrillization, ThT fluorescence; Potency, µM (top dose mostly 57.4 µM), for inactives: at the top dose activity, negative = inhibition, hits mostly inhibitors; actives 2.1% (n = 270,000); further: potency means the concentration at half of the fitted maximal effect; nearly all actives have a fitted effect of over 55% in size
# Target sequence (P10636 561-689 P618L limits assumed): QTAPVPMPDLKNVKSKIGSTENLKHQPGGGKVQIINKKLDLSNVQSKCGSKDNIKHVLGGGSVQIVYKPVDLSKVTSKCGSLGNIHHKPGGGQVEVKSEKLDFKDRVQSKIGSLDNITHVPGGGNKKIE
#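 ThT emission at 510 nm, taken 1 hr after adding 30 uM dye, quantifies aggregates formed when 20 uM heparin acts on human tau K18 P301L for 6 hr at 37 C.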
# Tau FP inhib: blocks human tau fibril formation measured by polarization; Potency, µM (top dose mostly 57.7 µM), inactives show at the highest dose activity, negative = inhibition, hits mostly inhibitors; actives 0.39% (n = 280,000); P10636; K18 P301L tau heparin fibrillization, Alexa594 FP, 6 h; further: potency means the concentration at half of the fitted maximal effect; nearly all actives have a fitted effect of over 55% in size
#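 Quantitative HTS format: compounds meet 15 uM recombinant K18 P301L tau and Alexa 594-tau tracer in 100 mM sodium acetate pH 7; 20 uM heparin triggers fibrillization at 37 C over 6 hr; FP gives the signal.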
# * hit, by the source's call; ? = inconclusive; . = no result given; [ ] = another dose, or the depositor's remark. Unless noted, the call rests on the fitted dose curve; in most records, active means well fitted curve in the direction sought with a large enough effect; inconclusive means small, poorly fitted or top-dose-only effect, or another doubt; inactive means no such curve, though single readings can be large; an effect the other way counts as inactive or inconclusive. Unless noted, on the % scale 0 is the no-effect control and ±100 the full control effect.
SMILES,Sfp inh,Tau fluor counter,FBPA coupling cs,G9a block,Tau ThT inhib,Tau FP inhib
COc1ccc(NS(=O)(=O)c2cc(NC(=O)c3cc(F)c(F)c(F)c3F)ccc2N2CCCC2)cc1,-1.1%,?,-6.8,.,.,4.0%
O=S(=O)(c1ccccc1)c1nnn2c1nc(N1CCN(c3ccccc3)CC1)c1cc(Cl)ccc12,.,-14.9%,.,-40.6%[59 µM],-5.1%,-6.4%
CCOC(=O)c1[nH]c2ccccc2c1NC(=O)c1ccccc1OCC,.,14.1µM*[quencher],.,-33.1%[59 µM],?,6.5%
CCc1cc(/C(Cc2ccc3ccccc3n2)=N\O)c(O)cc1O,12.9%,22.4µM*[quencher],-4.0,-33.6%,-13.9%,-9.2%
CCCCN(C(=O)c1ccc(-c2ccc(Cl)cc2)o1)c1c(N)n(CCC)c(=O)[nH]c1=O,.,.,.,8.91µM*,.,.
CC(OC(=O)CCN1C(=O)c2cccc([N+](=O)[O-])c2C1=O)C(=O)Nc1cc(Cl)cc(Cl)c1 (stereo not given),-11.9%,-23.6%,-0.3,25.1µM*,-6.7%,0.0%
Cc1ccc(Nc2ccc3cc(S(=O)(=O)N4CCC(C)CC4)ccc3n2)c(Cl)c1,.,?,.,15.8µM*,-3.6%,?
CSc1ccc(CCNC(=O)c2cc3n(n2)CCCN(Cc2ccc(C)cc2)C3=O)cc1,.,8.3%,.,5.8%[59 µM],0.1%,-6.2%
COC(=O)CN(c1ccc(OC)cc1OC)S(=O)(=O)c1ccccc1[N+](=O)[O-],?,11.6%[2.34 µM],4.4,11.2µM*,7.0%,-7.8%[2.34 µM]
CC(C)NCCOCCOc1ccccc1F,-23.5%,0.3%,1.8,4.47µM*,-9.3%,1.9%
CN(C)c1ccc(C(=S)N2CCCC2)cc1Br,15.3%,.,-0.2,0.2%,.,.
O=C(Nc1ccccc1[N+](=O)[O-])C1COc2ccccc2O1 (stereo not given),-3.8%,.,-2.4,.,.,.
CCCC1(C(=O)OCC)NC(c2ccc(N(C)C)cc2)C2C(=O)N(c3ccccc3)C(=O)C21 (stereo not given),12.3%,-6.1%,0.3,8.91µM*,-5.5%,14.9%
O=C(/C=C/c1ccc(-c2ccccc2[N+](=O)[O-])o1)c1ccccc1,?,?,-25.0,31.6µM*,17.8µM*,5.4%
S=c1cnc2ccccc2[nH]1,20µM*,4.7%,3.7,1µM*,-14.1%,-7.3%
CCN(CCCNC(=O)CC(C(=O)N1CCc2ccccc21)n1ccnc1)c1ccccc1 (stereo not given),6.9%,-15.3%,-1.6,44.7µM*,-21.2%,10.1%
Nc1ccc(OCc2ccccc2)cc1,11.7%,-17.4%,1.9,11.2µM*,?,10.9%
Cc1ccc(N2C(=O)NC(NS(=O)(=O)c3ccc(Cl)cc3)(C(F)(F)F)C2=O)cc1C (stereo not given),.,-6.9%,.,-24.8%[59 µM],2.7%,-9.8%
CSc1cccc(NCc2ccc([N+](=O)[O-])cc2)c1,?,?,1.7,.,?,14.4%
O=C(CN1CCC(C(=O)c2ccc(F)cc2)CC1)Nc1ccc(F)cc1,13.0%,-8.3%,4.1,7.8%[59 µM],-6.2%,3.6%
CCC1=C2CC[C@H]3C(=O)N(CC(=O)OC)C(=O)[C@H]3[C@H]2[C@@]2(C)C(=O)N(CC3CC3)C(=O)N2C1=O,50.1µM*,-15.5%,0.6,.,-14.8%,-4.3%
CC(=O)NC(Cc1cccc(C)c1)C(=O)NC1CCN(S(=O)(=O)c2ccccc2)CC1 (stereo not given),3.7%,.,-2.7,7.2%,.,.
CC(=O)C(C(C)=O)c1c(Cl)c(O)c(O)c2c(C(=O)c3ccccc3)coc12,6.31µM*,?,-12.3,?,15.8µM*,?
NC(=O)c1cc([N+](=O)[O-])ccc1NCCc1ccccc1,0.4%,.,-3.2,10.5%,.,.
NC(=O)CSc1n[nH]c(-c2ccco2)n1,7.6%,14.2%,0.4,-3.0%,.,8.4%
O=C(NCc1ccccc1)C(c1ccc(F)cc1)N(C(=O)c1csnn1)C1CC1 (stereo not given),9.7%,.,2.5,23.2%,.,.
Cc1ccc(C(=O)N2CCN(c3cccc(Cl)c3)CC2)cc1-n1c(C)nc2cccnc21,.,3.7%,.,?,-3.4%,8.5%
Cc1cc(SCC(=O)c2ccccc2)nc(C)n1,3.6%,-3.5%,4.1,50.1µM*,-8.6%,-1.6%
